Consider nine compounds from PubChem BioAssay (Tox21).

Where a structure was tested more than once in an assay, its records may differ in their call. Active and inactive are the calls of the source. Unless noted, calls follow the shape of the dose curve; as a rule, active = well fitted curve in the direction sought with a large enough effect in the repeat runs; inconclusive = weak or mixed curves; inactive = no such curve, though single readings can be large; an effect the other way counts as inactive or inconclusive.

Test [1] in a line: qHTS assay to identify small molecule antagonists of the thyroid receptor (TR) signaling pathway (AID 743065). Also: nearly all actives have a fitted effect of over 55% in size. Also: potency is read from the fitted curve at half-maximal effect. In short, it runs like this: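 GH3.TRE-Luc rat pituitary cells (two TREs driving luciferase) were dosed with compound, then stimulated with 1 nM T3 (final) for 23.5 h at 37 C. ONE-Glo luminescence was the read-out, with CellTiter-Fluor fluorescence as the cytotoxicity counter-screen.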
For orientation: qHTS replaces the single test concentration by a dilution series.

The subject of test [2] is thyroid hormone receptor (rat, GH3 cells). Briefly: qHTS assay to identify small molecule agonists of the thyroid receptor (TR) signaling pathway (AID 743066; calls by dose curve).
Test [3] can be described thus: qHTS assay to identify small molecule antagonists of the estrogen receptor alpha (ER-alpha) signaling pathway - cell viability counter screen (AID 743074; calls by dose curve;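 also: HEK293 cells carrying ER-alpha-UAS-bla reporter stimulated with 17beta-estradiol; nearly all actives have a fitted effect of over 45% in size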).
Test [4] can be described thus: qHTS assay to identify small molecule antagonists of the estrogen receptor alpha (ER-alpha) signaling pathway using the BG1 cell line - cell viability counter screen (AID 743081).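 Also: compound given together with 17beta-estradiol as the ER stimulus; nearly all actives have a fitted effect of over 45% in size.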
A further test addresses Aromatase (Homo sapiens) (UniProt P11511). Briefly: qHTS assay to identify aromatase inhibitors (AID 743083). Also: nearly all actives have a fitted effect of over 55% in size.
Test [5] in a line: qHTS assay to identify aromatase inhibitors - cell viability counter screen (AID 743084).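 Also: cells stimulated with testosterone during compound exposure; nearly all actives have a fitted effect of over 55% in size.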
Test [6] concerns the target Aryl hydrocarbon receptor (Homo sapiens) (UniProt P35869). The experiment in a line: qHTS assay to identify small molecule that activate the aryl hydrocarbon receptor (AhR) signaling pathway (AID 743085).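 Also: HG2L7.5c1 human HepG2 liver cells with stably integrated DRE-driven firefly reporter; nearly all actives have a fitted effect of over 15% in size.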 In short, it runs like this:
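HepG2 cells (HG2L7.5c1) stably carrying a firefly luciferase reporter driven by 20 dioxin responsive elements were exposed to compound for 24 h at 37C after a 5 h settling period; luminescence rise (ONE-Glo) indicated activation.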

A short description of test [7]: qHTS assay to identify small molecule that activate the aryl hydrocarbon receptor (AhR) signaling pathway - cell viability counter screen (AID 743086).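 Also: HepG2 liver cells carrying the AhR DRE luciferase reporter; nearly all actives have a fitted effect of over 45% in size.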 In outline:
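HepG2-AhR-luc (HG2L7.5c1) cells, 4000/well, treated 24 h at 37 C with compound; viability measured as CellTiter-Fluor fluorescence after 30 min in the same wells as the luciferase read.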

In test [8] the target is Peroxisome proliferator-activated receptor gamma (Homo sapiens) (UniProt P37231). Briefly: qHTS assay to identify small molecule agonists of the peroxisome proliferator-activated receptor gamma (PPARg) signaling pathway (AID 743094; active = well fitted activation curve with a large enough effect in the signal ratio in the repeat runs, not every such curve was filed as active; inconclusive = weak or mixed curves, or effect the other way; inactive = no such curve, though single readings can be large or run the other way; the % refers to the signal ratio). In short, it runs like this:
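GeneBLAzer PPARg UAS-bla HEK293H cells carrying a stably integrated beta-lactamase reporter were pre-incubated 5 h at 37C, then exposed to compounds in DMSO for 17 h at 37C; LiveBLAzer B/G FRET substrate was added for 1 h at room temperature and fluorescence read.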

The target is the same in test [9]. Briefly: qHTS assay to identify small molecule antagonists of the peroxisome proliferator-activated receptor gamma (PPARg) signaling pathway (AID 743191; calls by dose curve; also: nearly all actives have a fitted effect of over 30% in size). In short, it runs like this:
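GeneBLAzer PPARg UAS-bla HEK293H cells, 5 h post-plating, exposed to compounds 17 h at 37C. LiveBLAzer B/G FRET substrate added for 1 h at room temperature; beta-lactamase reporter read by fluorescence intensity.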

The nature of test [10]: qHTS assay to identify small molecule antagonists of the peroxisome proliferator-activated receptor gamma (PPARg) signaling pathway - cell viability counter screen (AID 743194). Also: nearly all actives have a fitted effect of over 55% in size. The settings on record: Potency: co-treated with 50 nM rosiglitazone unless noted. In outline: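 Cytotoxicity counter screen in PPARg-bla HEK293H cells, same wells as reporter assay. Compounds plus 50 nM rosiglitazone (final) for 17 h at 37 C, then viability read by CellTiter-Glo luminescence.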

Test [11] in a line: qHTS assay for small molecule agonists of the antioxidant response element (ARE) signaling pathway - cell viability counter screen (AID 743203; calls by dose curve; also: nearly all actives have a fitted effect of over 55% in size). In short, it runs like this: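 CellSensor ARE-bla HepG2 cells, 2,000 per well, rested 5 hrs at 37C/5% CO2, then exposed to compound in DMSO for 16 hrs; viability read as CellTiter-Glo luminescence after 30 min at room temperature, in the reporter wells.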

Test [12] in a line: qHTS assay for small molecule activators of the heat shock response signaling pathway - cell viability counter screen (AID 743209). Also: nearly all actives have a fitted effect of over 50% in size. In outline: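 CellSensor HSE-bla HeLa cells, plated overnight at 37 C/5% CO2, were exposed to compounds in DMSO for 5 h at 37 C. Viability was then read in the same wells by CellTiter-Glo luminescence after 30 min at room temperature.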
Test [13] is described as follows: qHTS assay to identify small molecule agonists of the peroxisome proliferator-activated receptor delta (PPARd) signaling pathway - cell viability counter screen (AID 743211). Also: nearly all actives have a fitted effect of over 55% in size. In short, it runs like this:
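PPARd-bla HEK293H cells (UAS-beta-lactamase reporter) were treated with compounds for 17 h at 37 C. Viability was then read in the same wells by CellTiter-Glo luminescence after 30 min at room temperature.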

Test [14] deals with Estrogen receptor (Homo sapiens) (UniProt P03372). The experiment in a line: qHTS assay to identify small molecule antagonists of the estrogen receptor alpha (ER-alpha) signaling pathway (AID 743069; active = well fitted curve in the direction sought with a large enough effect in the signal ratio in the repeat runs, not every such curve was filed as active; inconclusive = weak or mixed curves, or effect the other way; inactive = no such curve, though single readings can be large or run the other way; the % refers to the signal ratio). In short, it runs like this: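 Reporter cells (ER-alpha-bla, HEK293 background) are conditioned overnight in stripped-serum medium (2% charcoal-stripped FBS). Compound and 17beta-estradiol exposure runs 18 hr at 37C, 5% CO2.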
Sequence of Estrogen receptor (Homo sapiens) (P03372 whole entry, looked up): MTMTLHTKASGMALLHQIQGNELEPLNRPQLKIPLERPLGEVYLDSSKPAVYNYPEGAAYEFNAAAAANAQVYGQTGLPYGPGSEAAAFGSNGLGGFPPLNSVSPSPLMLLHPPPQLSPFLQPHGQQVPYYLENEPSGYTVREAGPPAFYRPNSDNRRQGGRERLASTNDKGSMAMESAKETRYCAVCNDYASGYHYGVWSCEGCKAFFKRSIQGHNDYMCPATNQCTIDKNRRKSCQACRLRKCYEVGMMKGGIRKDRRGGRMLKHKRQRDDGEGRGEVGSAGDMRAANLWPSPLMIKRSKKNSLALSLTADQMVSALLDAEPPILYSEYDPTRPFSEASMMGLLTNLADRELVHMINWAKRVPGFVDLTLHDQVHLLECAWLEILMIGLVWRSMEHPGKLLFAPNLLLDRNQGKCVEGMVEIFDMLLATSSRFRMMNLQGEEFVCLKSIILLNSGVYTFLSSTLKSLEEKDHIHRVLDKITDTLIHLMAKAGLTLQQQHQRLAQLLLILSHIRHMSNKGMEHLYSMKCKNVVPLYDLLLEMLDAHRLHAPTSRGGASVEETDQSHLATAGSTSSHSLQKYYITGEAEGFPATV

Test [15] shares this target. Briefly: qHTS assay to identify small molecule agonists of the estrogen receptor alpha (ER-alpha) signaling pathway (AID 743075; calls by dose curve;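 also: HEK293 GripTite cells with ER-alpha and UAS-driven beta-lactamase reporter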; also: potency is read from the fitted curve at half-maximal effect).
Test [16] shares this target. Briefly: qHTS assay to identify small molecule agonists of the estrogen receptor alpha (ER-alpha) signaling pathway using the BG1 cell line (AID 743079). Also: nearly all actives have a fitted effect of over 20% in size. The settings on record: BG1Luc4E2 cells, ERE-luciferase agonist, 22 h; activation: at 70.3 µM (top of the series) unless noted.
Test [17] can be described thus: qHTS assay to identify small molecule antagonists of the estrogen receptor alpha (ER-alpha) signaling pathway using the BG1 cell line (AID 743080; calls by dose curve;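 also: BG1 cells stimulated with 17beta-estradiol alongside compound; nearly all actives have a fitted effect of over 25% in size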). In outline:
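BG1Luc4E2, endogenous ER-alpha, 4xERE-luc; 5 d charcoal-stripped FBS, phenol red free; 24 h plating; cpd + 17beta-estradiol 21.5 h, 37 C/5% CO2; CellTiter-Fluor viability 30 min, then ONE-Glo luciferase 30 min RT.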

Test [18] in a line: qHTS assay for small molecule agonists of the antioxidant response element (ARE) signaling pathway (AID 743202; active = well fitted activation curve with a large enough effect in the signal ratio in the repeat runs, not every such curve was filed as active; inconclusive = weak or mixed curves, or effect the other way; inactive = no such curve, though single readings can be large or run the other way; the % refers to the signal ratio). In outline: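 Agonist mode reporter screen: HepG2 cells with ARE-controlled beta-lactamase are incubated with test compounds for 16 h at 37 C, and beta-lactamase activity is measured as fluorescence of cleaved B/G FRET substrate.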
Test [19] in a line: qHTS assay for small molecule activators of the heat shock response signaling pathway (AID 743210; active = well fitted activation curve with a large enough effect in the signal ratio in the repeat runs, with a control signal flat, not every such curve was filed as active; inconclusive = weak or mixed curves; the % refers to the signal ratio;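 also: HeLa cells with beta-lactamase reporter driven by heat shock elements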). In short, it runs like this: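 Quantitative high-throughput format using an engineered HeLa line in which heat shock response elements drive beta-lactamase; after 5 h with compound, cells received a B/G FRET substrate and fluorescence was read.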

Sequence of Peroxisome proliferator-activated receptor gamma (Homo sapiens) (P37231 whole entry, looked up): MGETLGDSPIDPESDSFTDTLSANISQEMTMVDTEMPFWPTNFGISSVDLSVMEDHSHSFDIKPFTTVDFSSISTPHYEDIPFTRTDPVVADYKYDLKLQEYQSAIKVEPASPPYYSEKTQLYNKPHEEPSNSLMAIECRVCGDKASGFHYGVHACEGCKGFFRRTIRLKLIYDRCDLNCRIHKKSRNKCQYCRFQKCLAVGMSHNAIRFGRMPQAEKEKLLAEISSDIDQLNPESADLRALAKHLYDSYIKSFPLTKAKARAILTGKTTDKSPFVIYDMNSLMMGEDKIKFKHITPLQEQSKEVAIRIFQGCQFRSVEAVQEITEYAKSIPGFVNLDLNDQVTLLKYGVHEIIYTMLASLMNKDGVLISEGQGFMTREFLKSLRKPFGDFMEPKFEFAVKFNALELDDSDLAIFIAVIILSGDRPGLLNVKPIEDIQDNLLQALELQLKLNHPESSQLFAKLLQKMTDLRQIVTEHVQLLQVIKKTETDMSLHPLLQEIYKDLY
Sequence of Aryl hydrocarbon receptor (Homo sapiens) (P35869 whole entry, looked up): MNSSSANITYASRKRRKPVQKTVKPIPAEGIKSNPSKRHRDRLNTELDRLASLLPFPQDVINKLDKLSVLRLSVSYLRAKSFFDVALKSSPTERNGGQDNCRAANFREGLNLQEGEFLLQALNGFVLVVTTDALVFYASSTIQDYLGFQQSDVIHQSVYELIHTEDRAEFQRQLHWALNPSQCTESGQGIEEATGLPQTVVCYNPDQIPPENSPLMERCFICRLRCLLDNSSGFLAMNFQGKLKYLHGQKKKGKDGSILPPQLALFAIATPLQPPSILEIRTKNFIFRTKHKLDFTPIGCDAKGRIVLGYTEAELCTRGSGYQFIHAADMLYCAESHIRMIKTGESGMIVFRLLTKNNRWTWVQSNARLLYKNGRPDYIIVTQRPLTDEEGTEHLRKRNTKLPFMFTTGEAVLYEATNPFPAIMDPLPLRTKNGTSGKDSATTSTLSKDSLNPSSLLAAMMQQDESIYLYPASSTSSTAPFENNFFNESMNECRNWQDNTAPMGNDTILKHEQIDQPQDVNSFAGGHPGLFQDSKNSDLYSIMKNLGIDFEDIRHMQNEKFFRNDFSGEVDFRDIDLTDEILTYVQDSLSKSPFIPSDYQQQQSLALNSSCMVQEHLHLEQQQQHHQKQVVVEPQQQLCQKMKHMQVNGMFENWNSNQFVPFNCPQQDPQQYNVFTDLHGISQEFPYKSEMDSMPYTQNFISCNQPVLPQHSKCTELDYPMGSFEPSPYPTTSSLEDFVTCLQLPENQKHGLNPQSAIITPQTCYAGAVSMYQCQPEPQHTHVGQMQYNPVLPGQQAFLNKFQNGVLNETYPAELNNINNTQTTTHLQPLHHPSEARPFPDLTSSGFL
Sequence of Aromatase (Homo sapiens) (P11511 whole entry, looked up): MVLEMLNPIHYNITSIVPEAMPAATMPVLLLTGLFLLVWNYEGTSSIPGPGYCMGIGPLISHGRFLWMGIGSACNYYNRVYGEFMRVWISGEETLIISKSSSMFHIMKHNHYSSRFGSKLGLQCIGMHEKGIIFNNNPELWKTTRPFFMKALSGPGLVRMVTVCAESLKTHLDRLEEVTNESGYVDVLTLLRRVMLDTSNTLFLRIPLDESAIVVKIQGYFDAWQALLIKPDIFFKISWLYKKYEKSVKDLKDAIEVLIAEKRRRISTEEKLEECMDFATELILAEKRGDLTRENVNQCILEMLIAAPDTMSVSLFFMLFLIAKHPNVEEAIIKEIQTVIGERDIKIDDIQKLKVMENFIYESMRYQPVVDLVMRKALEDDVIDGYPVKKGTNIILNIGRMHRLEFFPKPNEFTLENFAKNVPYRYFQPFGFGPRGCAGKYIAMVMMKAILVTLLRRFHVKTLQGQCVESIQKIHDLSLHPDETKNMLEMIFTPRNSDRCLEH

In the case of `CC1=CC(=O)CC(C)(C)C1`, the Potency result (in test [1]; in test [2]; in test [3]; in [4]; in the test with Aromatase (Homo sapiens); in test [5]) was “inactive” in each case. Besides, the Potency entry in test [6], in test [7], in test [8], in test [9], in test [10] and in test [11] was “inactive” in each case. The Potency entry in test [12] and in test [13] was “inactive” in each case.

On to `C[Si](C)(C)N[Si](C)(C)C`, for which the Potency entry in [1], in [2], in test [14], in test [16], in test [17] and in test [4] was “inactive” in each case. Moreover, the Potency entry (with Aromatase (Homo sapiens); in test [5]; in test [6]; in test [7]; in test [8]; in test [9]) was “inactive” each time. The Potency result in test [10], in test [18], in [11] and in test [19] was “inactive” throughout. For the same compound, the Potency in test [15] was 86.4 nM [inconclusive] (active) and inactive.

`NC(N)=S`: the Potency result in test [1], in test [2], in [14], in test [15], in [16] and in test [17] was “inactive” each time. The Potency result (in [4]; in the test with Aromatase (Homo sapiens); in test [5]; in test [6]; in test [7]; in test [8]) was “inactive” in each case. For the same compound, the Potency entry in test [9], in test [10], in test [18], in test [11] and in test [13] was “inactive” in each case.

Turning to `C=CC(C)(C)C`, the Potency entry in [1], in test [2], in test [14], in [3], in [15] and in test [16] was “inactive” each time. The Potency entry (in test [17]; in [4]; with Aromatase (Homo sapiens); in test [5]; in test [6]; in test [7]) was “inactive” in each case. Moreover, the Potency entry in test [8], in test [18], in test [11], in test [12], in test [19] and in [13] was “inactive” each time.

For the compound `CC(C=O)Cc1ccc(C(C)(C)C)cc1` (centres undefined), the Potency in [1] was 43.3 µM (active). Besides, the Potency result (in [2]; in test [3]; in test [4]; with Aromatase (Homo sapiens); in [5]; in [6]) was “inactive” in each case. Moreover, the Potency result in test [7], in test [8], in test [9], in [10], in test [11] and in [12] was “inactive” each time. Moreover, the Potency entry in test [19] was “inactive”.

As to `O=C1C(N(CO)C(=O)NCO)N(CO)C(=O)N1CO` (centres undefined), the Potency result in test [1], in test [2], in test [14], in test [3], in test [15] and in test [16] was “inactive” in each case. For the same compound, the Potency result (in test [17]; in test [4]; with Aromatase (Homo sapiens); in test [5]; in test [6]; in test [7]) was “inactive” in each case. Also, the Potency result in [8], in test [10], in test [11], in test [19] and in test [13] was “inactive” throughout.

Turning to `CCCOC(=O)NCCCN(C)C`, the Potency entry (in test [1]; in [2]; in test [3]; in test [4]; with Aromatase (Homo sapiens); in test [5]) was “inactive” throughout. Moreover, the Potency entry in [6], in [7], in [8], in test [9], in test [10] and in test [11] was “inactive” in each case. Besides, the Potency entry in test [13] was “inactive”.

In the case of `CC(=O)OCc1ccc2c(c1)OCO2`, the Potency entry (in test [1]; in test [2]; in test [3]; in test [4]; with Aromatase (Homo sapiens); in [5]) was “inactive” each time. In addition, the Potency entry in test [6], in test [7], in [10], in test [18], in [11] and in test [12] was “inactive” in each case. In addition, the Potency entry in [19] was “inactive”.

As for `OCc1ccc(Cl)cc1Cl`, the Potency entry (in test [1]; in [2]; in [3]; in test [4]; with Aromatase (Homo sapiens); in test [5]) was “inactive” each time. Also, the Potency result in test [6], in test [7], in [8], in test [9], in [10] and in [18] was “inactive” throughout. Also, the Potency entry in test [11], in test [12], in test [19] and in [13] was “inactive” throughout.
